Data on 40 compounds can be found in PubChem BioAssay (Tox21).

Molecules are shown by their SMILES. Values joined by “and” are separate entries in the source; they are usually repeats but may differ in a detail not shown here. Identical values can stand only once. Results filed as inconclusive are left out. Entries that show only a call come without a potency. Active and inactive are the calls of the source. Calls follow the shape of the dose curve; as a rule, active = well fitted cell-killing curve with a large enough effect in the repeat runs; inconclusive = weak or mixed curves; inactive = flat fitted curve, though single readings scatter.
Potency is read from the fitted curve at half-maximal effect.

This assay can be described thus: qHTS RealTime-Glo MT Cell Viability Assay in HepG2 cells - 24 hour (AID 1224867). Also: nearly all actives have a fitted effect of over 50% in size. Particulars: RealTime-Glo luminescence; series mostly up to 76.8 µM; activity change, negative = cytotoxicity: at the top concentration. An excerpt: U.S. Tox21 Program National Center for Advancing Translational Sciences [NCATS] NIH Chemical Genomics Center [NCGC] U.S. Environmental Protection Agency [EPA] National Institutes of Environmental Health Sciences [NIEHS] National Toxicology Program [NTP] U.S. Food and Drug Administration [FDA] Tox21 Assay Overview: Measure of cell viability is critical in the cell-base assay. Analysis of cell viability is necessary for the characterization of cell responses to cytotoxic drugs and environmental stress. A RealTime-Glo MT Cell Viability Assay to monitor cell viability in real time of continues cell culture during 40 hours of compound treatment was used to screen Tox21 10K library compounds in HepG2 cells. The RealTime-Glo MT Cell Viability Assay is a nonlytic, homogeneous, bioluminescent method to measure cell viability in real time using a simple, plate-based method. The assay involves adding NanoLuc luciferase and a cell-permeant prosubstrate to cells in culture. Viable cells reduce the proprietary prosubstrate to generate a substrate for NanoLuc luciferase. This substrate diffuses from cells into the surrounding culture medium, where it is rapidly used by the NanoLuc Enzyme to produce a luminescent signal. The signal correlates with the number of viable cells, making the assay well suited for cytotoxicity studies.
Tox21 Assay Protocol Summary: The mixture of HepG2 cell suspension and reagents were dispensed at 600cells/6 ul/well in 1536-well tissue culture treated black solid bottom plates using a Multidrop dispenser. After the assay plates were incubated at a 37 C/5% CO2 incubator for 5 hours, 23 nL of compounds dissolved in DMSO, positive and negative controls was transferred to the assay plate by a pintool work station. The plates were incubated at 37 C for 40 hours. The luminescence intensity were measured at 0h, 8h, 16h, 24h, 32h and 40h time points using ViewLux plate reader during compound treatment.
On the technique in general: qHTS replaces the single test concentration by a dilution series.
As for `C=CCc1ccc(O)c(OC)c1`, the Potency entry was “inactive”. `Nc1ccc(O)c([N+](=O)[O-])c1`: the “activity change, negative = cytotoxicity” value was -8.94% (inactive). Turning to `NS(=O)(=O)O`, the Potency entry was “inactive”. On the same count and under the same terms, for `CS(=O)(=O)OCCCCOS(C)(=O)=O` the value was “inactive”; for `CN1CCc2cccc3c2[C@H]1Cc1ccc(O)c(O)c1-3`, 44.1 µM (active) and 16.3 µM (active) and 23.9 µM (active). For the compound `NC1CCCCC1`, the Potency entry is “inactive”. `NS(=O)(=O)c1cc2c(cc1Cl)NCNS2(=O)=O`: the Potency entry was “inactive”. Still for that read-out and setting: for `CCCc1cc(=O)[nH]c(=S)[nH]1` the value was “inactive”; for `O=C1O[C@H]([C@@H](O)CO)C(O)=C1O`, “inactive”; for `CC(=O)Nc1c(I)c(NC(C)=O)c(I)c(C(=O)O)c1I`, “inactive”.

For `CN(C)C(=O)Nc1ccc(Cl)c(Cl)c1`, the Potency result was “inactive”. Take `CCOc1ccc(NC(C)=O)cc1`: the Potency entry was “inactive”. The same measure, in the same setting: for `OC[C@H]1O[C@H](O[C@]2(CCl)O[C@H](CCl)[C@@H](O)[C@@H]2O)[C@H](O)[C@@H](O)[C@H]1Cl` the value was “inactive”; for `Cc1ccc(S(=O)(=O)O)cc1`, “inactive”. Regarding `COc1ccc(C(Cl)=C(c2ccc(OC)cc2)c2ccc(OC)cc2)cc1`, the Potency result was “inactive”.

Take `Cc1cn([C@H]2C=C[C@@H](CO)O2)c(=O)[nH]c1=O`: the Potency entry is “inactive”. With `Nc1ccc(S(N)(=O)=O)cc1`, the Potency entry was “inactive”.

On to `CC(C)c1c(C(=O)Nc2ccccc2)c(-c2ccccc2)c(-c2ccc(F)cc2)n1CC[C@@H](O)C[C@@H](O)CC(=O)O`, for which the Potency entry is “inactive”. Turning to `Oc1ccccc1`, the Potency entry is “inactive”. As to `CC(=O)CCC(=O)O`, the Potency entry is “inactive”. With `NC(=O)n1c(O)c(C(=O)c2cccs2)c2cc(Cl)ccc21`, the “activity change, negative = cytotoxicity” value was -15.9% [at 35.3 µM] (inactive).

Consider `CCN(CC)C(=O)c1cccc(C)c1`, for which the Potency result was “inactive”. For the compound `F[B-](F)(F)F`, the Potency result is “inactive”. For `CC(C)C(=O)Nc1ccc([N+](=O)[O-])c(C(F)(F)F)c1`, the Potency result was “inactive”. As for `Nc1c(N=Nc2ccc(-c3ccc(N=Nc4cc(S(=O)(=O)O)c5ccccc5c4N)cc3)cc2)cc(S(=O)(=O)O)c2ccccc12`, the Potency is 48.9 µM (active). Still for that read-out and setting: then `Cc1cccc(C)c1`, with “inactive”; and `COc1ccc(OC(F)(F)F)cc1CN[C@H]1CCCN[C@H]1c1ccccc1`, with 54.9 µM (active).

Regarding `CCCCCCCCCCCCCCCC[N+](C)(C)Cc1ccccc1`, the Potency was 22.6 µM (active) and 15.8 µM (active) and 10.7 µM (active). Still for that read-out and setting: then `CC(=O)C(=O)O`, with “inactive”.

Regarding `O=C1c2c(O)cccc2Cc2cccc(O)c21`, the Potency result was “inactive”. Turning to `CCCC[P+](CCCC)(CCCC)CCCC`, the Potency result was “inactive”.

As for `CCCCCCCC(=O)OCC(COC(=O)CCCCCCC)OC(=O)CCCCCCC`, the Potency entry is “inactive”.

Consider `O=C1OC2(c3ccccc31)c1cc(Br)c(O)c(Br)c1Oc1c2cc(Br)c(O)c1Br`, for which the “activity change, negative = cytotoxicity” value is -16.2% [at 35.3 µM] (inactive). `NC(CO)(CO)CO`: the Potency result was “inactive”. Same read-out and setting: then `CCCCNC(=O)NS(=O)(=O)c1ccc(C)cc1`, with “inactive”. Still for that read-out and setting: for `CCCCCCc1ccc(O)cc1O` the value was “inactive”. `Nc1ccc([N+](=O)[O-])cc1O`: the “activity change, negative = cytotoxicity” value was -2.04% (inactive). As for `Cc1c(C(=O)O)c(O)cc2c1C(=O)c1c(O)c([C@@H]3O[C@H](CO)[C@@H](O)[C@H](O)[C@H]3O)c(O)c(O)c1C2=O`, the Potency result was “inactive”.

As to `CCCCC(CC)C(=O)O` (stereo not given), the Potency entry was “inactive”. In the case of `O=C1NC(=O)C(c2ccccc2)(c2ccccc2)N1`, the Potency result is “inactive”.
